# Bioassay records: PubChem BioAssay, National Center for Advancing Translational Sciences (NCATS)
# Rows were chosen to be rich in hits. Some 12% of all compounds tested hit in one or more screens of this group.
# LASV entry inh = qHTS for Inhibitors of binding or entry into cells for Lassa Virus. Lassa virus pseudotype entry inhibition, cell reporter. Potency, µM (titrated, usually from 37.9 µM), without a hit: at the top dose activity change, negative = inhibition, most hits filed as inhibitors. hit rate 1.2% among 300,000; calls by dose curve; tested in HEK293 cells; also: potency is read from the fitted curve at half-maximal effect; % is scaled to controls: 0 for no effect and ±100 for the full control effect; nearly all actives have a fitted effect of over 50% in size
# Shiga inhibitor = A qHTS for Small Molecule Inhibitors of Shiga Toxin | hit rate 9.2% among 290,000 | AID 2315, 2010 | inhibition, % at 38.7 µM | Vero cells, Shiga toxin protein synthesis inhibition reporter; in the data active = inhibition mostly above about 28%, no sharp cut-off; inactive = mostly below about 43%; also: 0% is about no effect
# Cycloheximide cs = Cycloheximide Counterscreen for Small Molecule Inhibitors of Shiga Toxin; cell reporter, cycloheximide protein synthesis inhibition counterscreen; hit rate 12% among 300,000; max response, %; in the data active = max response mostly above about 13%, no sharp cut-off; inactive = mostly below about 14%; also: read at 38.3 µM for the half of the compounds with a filed dose; 0% is about no effect
# Marburg entry inh = qHTS for inhibitors of binding or entry into cells for Marburg Virus; Marburg virus pseudotyped entry inhibition, cell reporter; Potency, µM (top dose mostly 37.8 µM), for inactives: at the highest dose activity change, negative = inhibition, usual class: inhibitors; hit rate 1.8% among 300,000; AID 540276, 2011; calls by dose curve; tested in HEK293 cells; also: potency is read from the fitted curve at half-maximal effect; % is scaled to controls: 0 for no effect and ±100 for the full control effect
# An asterisk follows results filed as active; ? = inconclusive; / = not tested or not shown; [ ] = remark or other dose.
SMILES,LASV entry inh,Shiga inhibitor,Cycloheximide cs,Marburg entry inh
CCn1c(/C=N/c2nc3ccccc3n2C)nc2ccccc21,2.4%,23.8,12.9*,16.1%
O=c1c2sc3ccccc3c2n(Cc2ccc(Cl)cc2)c(=O)n1Cc1ccco1,19.6%[46.1 µM],/,/,-10.3%[46.1 µM]
Cn1nccc1C(=O)NC1CC(C)(C)Cc2c1cnn2-c1ccc(F)cc1 (stereo not drawn),4.2%,27.7,-0.4,-12.1%[46.1 µM]
CN(C)c1nccc(N(Cc2ccccc2)Cc2ccccc2)c1C#N,0.5%,94.4*,35.9*,-18.9%
Cc1nn(Cc2ccc([N+](=O)[O-])cc2)c(=O)n1-c1ccccc1,6.8%,-18.3,-1.3,5.8%
CC(/C=C/c1ccccc1)=N\Nc1nc(-c2ccccc2)cs1,4.8%,11.8,1.7,-6.7%
COc1ccc(/C=N/NC(=O)c2cc(-c3ccc4c(c3)OCO4)n[nH]2)cc1OC,0.1%,9.4,28.7*,?
Cc1nc(CNS(=O)(=O)c2ccc(F)cc2)cs1,11.1%,-6.3,1.6,-11.8%
COc1ccccc1/C=N/NC(=O)c1ccc(Br)cc1,-13.6%[46.1 µM],18.7,25.9*,-20.6%[46.1 µM]
COc1ccc(CCNC(=O)c2ccc(Br)cc2)cc1,3.8%[46.1 µM],-9.1,-0.8,-12.7%[46.1 µM]
CCc1ccccc1Oc1coc2cc(O)ccc2c1=O,/,-12.5,-3.5,/
Cc1ccc(-c2cc(C(=O)N3CCOCC3)c3ccccc3n2)cc1,-0.9%,21.3,2.3,-0.8%[46.1 µM]
O=C(Nc1ccc(-n2ccc(C(F)(F)F)n2)cc1)c1cccs1,?,116.9*,44.5*,6.6%[46.1 µM]
CC1=NN(C(C#N)c2c(C)nn(Cc3ccccc3)c2C)C(C)(C)C1 (stereo not drawn),/,-5.9,5.2,/
Cn1c(CO)cnc1SCC(=O)c1ccc(F)cc1,-17.8%[46.1 µM],75.0*,23.7*,-14.2%[46.1 µM]
COCCn1c(-c2cccc([N+](=O)[O-])c2)nc2c1c(=O)[nH]c(=O)n2Cc1ccccc1,?,-6.4,1.0,?
COc1cc(/C=N/OCC(=O)NC23CC4CC(CC(C4)C2)C3)ccc1OCc1ccccc1,?,101.2*,36.4*,-28.7%
C=CS(=O)(=O)c1sc(Cl)c(N2CCOCC2)c1[N+](=O)[O-],3.16µM*,21.5,15.6*,5.01µM*
Cc1ccnc(NC(=O)C2CCCN(S(=O)(=O)c3ccc4[nH]c(=O)ccc4c3)C2)c1 (stereo not drawn),/,12.3,11.4,/
CC(=O)OCC(NC(=O)C(COCc1ccccc1)NC(=O)OC(C)(C)C)C1OC(n2ccc(=O)[nH]c2=O)C(OC(C)=O)C1OC(C)=O (stereo not drawn),/,-7.2,-6.1,/
c1csc(CSc2nc3ccccc3s2)c1,22.3%,136.1*,33.7*,?
N#Cc1c(NC(=O)/C=C/c2ccco2)sc2c1CCCC2,?,67.1*,51.4*,-15.7%
Cc1ccc(NS(=O)(=O)c2ccccc2)c(C)c1,/,-5.6,-4.9,/
O=C(CCc1ccccc1)NC(=S)Nc1ccccc1Br,/,51.6*,13.5,/
O=C(NCCCn1cccn1)c1cc(COc2ccc(F)cc2Cl)on1,/,22.2*,19.4*,/
SMILES,LASV entry inh,Shiga inhibitor,Cycloheximide cs,Marburg entry inh
O=C(CSCC(=O)Nc1cccc2ccccc12)Nc1cccc2ccccc12,/,23.9,-3.7,/
Cc1ccc(/C=N/Nc2ccc(Cl)c(C(=O)O)c2)s1,?,149.7*,103.6*,?
COc1ccc(C(CNC(=O)COc2ccc(Cl)c(C)c2)N2CCOCC2)cc1 (stereo not drawn),1.4%[46.1 µM],/,/,-2.1%[46.1 µM]
CC(C)Oc1ccc(CCC(=O)N/N=C/c2ccncc2)cc1,1µM*,-6.0,-1.2,0.8%[46.1 µM]
CC(=O)NC(CC(=O)N(Cc1ccccc1)c1cccc(C)c1)c1ccccc1 (stereo not drawn),-1.8%,8.5,0.7,-16.5%
CC(C)(C)c1ccc(S(=O)(=O)/C=C/C#N)cc1,3.66µM*,/,/,2.51µM*
Cc1ccccc1Nc1nc(-c2ccccc2)c(C(=O)Nc2cccnc2)s1,-29.6%,-16.2,15.6*,?
CNC(=O)C1(C(F)(F)F)CC(CCCO)CCCO1 (stereo not drawn),/,-7.5,6.1,/
Cc1ccc(NC(=O)c2ccccc2)s1,?,100.2*,38.6*,?
CCOc1ccc(NC(=O)NCc2ccccn2)cc1,/,38.7,13.4,/
C/C(=N\N1CCCCCC1)c1c(O)n(-c2ccccc2)c(=O)[nH]c1=O,?,-2.2,0.2,-15.8%
Cc1nc(Nc2ccc(Cl)c(Cl)c2)sc1C(=O)Nc1ccccc1,?,-27.9,24.5*,?
COc1ccc(Nc2nc(OC)nc(OC)n2)cc1,/,22.2,8.0,/
COc1ccc(Cc2nc(-c3ccncc3)no2)cc1,/,84.8*,37.1*,/
COc1cccc(CN2CCN(Cc3ccccc3C(F)(F)F)CC2)c1,-8.2%[46.1 µM],-8.2,1.2,?
CC(C)CNC(=O)/C(C#N)=C1\N=C(NC(=O)c2ccco2)c2ccccc21,/,34.0,12.4*,/
Cc1cc(C(=O)COC(=O)c2n[nH]c3ccccc23)c(C)n1C,?,62.5*,46.7*,?
Cc1ccc(NC(=S)N/N=C/c2c(C)[nH]c3ccccc23)cc1,-29.1%[46.1 µM],79.7*,22.7*,?
COc1ccc(CC(=O)O/N=C(\N)c2ccncc2)cc1,0.5%[46.1 µM],81.6*,15.3*,-28.2%[46.1 µM]
COc1cccc(C(=O)CC(C#N)c2ccc(F)cc2)c1 (stereo not drawn),?,25.6*,11.9,4.6%[46.1 µM]
Cn1nc(-c2ccc(OCC(N)=O)cc2)c2ccccc2c1=O,9.7%,-14.0,-3.5,?
CCS(=O)(=O)Nc1cccc(C2=NN(S(=O)(=O)c3ccccc3)C(c3ccco3)C2)c1 (stereo not drawn),?,-3.4,12.0,-3.6%
COc1cc(/C=N/NC(=O)c2c(C)nc3ccc(Cl)cn23)cc(OC)c1OC,-9.2%[46.1 µM],-2.3,-1.1,4.47µM*
COc1ccc(Oc2nccc(OC)c2C#N)cc1,-7.9%,7.5,19.6*,10.8%
Cc1c(C(=O)N2CCC(C)CC2)c(S(=O)(=O)N2CCN(c3cccc(Cl)c3)CC2)c(C)n1C,-2.1%[46.1 µM],/,/,/
SMILES,LASV entry inh,Shiga inhibitor,Cycloheximide cs,Marburg entry inh
CCN(CC)S(=O)(=O)c1cccc(C(=O)N[C@H](C(=O)NCc2ccc(Cl)cc2)C(C)C)c1,12.6µM*,4.1,7.4,10µM*
CCCCOc1ccc(C(=O)Nc2ccc3c(c2)OCO3)cc1,/,24.4,17.8*,/
O=C(N/N=C/c1ccc(OC(=O)c2ccco2)cc1)c1ccccn1,?,39.4*,27.3*,?
Nc1c(C(=O)c2ccco2)oc2ccccc12,/,24.3*,20.8*,/
COc1ccccc1NC(=O)/C=C/c1ccc2c(c1)OCO2,?,85.4*,31.0*,-12.7%
O=C(/C=C/c1ccccc1)N/C(=C/c1ccccc1)C(=O)N1CCCCC1,-27.2%,-22.9,-4.8,-1.8%
CC(=O)c1ccc(NC(=O)CSc2nc(N3CCOCC3)nc(N3CCOCC3)n2)cc1,1.8%,61.9*,42.1*,2.2%
Cc1ccc(-c2nn(-c3ccccc3)cc2C(=O)NCCCN2CCOCC2)cc1,7.9%,36.4,16.2*,7.8%
COc1cc(NC(=O)CCS(=O)(=O)c2ccc3c(c2)n(C)c(=O)c(=O)n3C)cc(OC)c1,11.3%[46.1 µM],-5.6,-2.7,-1.4%[46.1 µM]
CC(C)(C)c1nnc(N/N=C/c2ccc(Br)cc2)n(N)c1=O,-10.1%,63.8*,55.5*,?
CSc1ccccc1-c1nnc(-c2ccc(Cl)c(Cl)c2)o1,13.5%,4.7,18.8,?
CCC1CCCCN1CCCNC(=O)CSc1nc2nc(C)c(Cc3ccc(C)cc3)c(C)n2n1 (stereo not drawn),?,-11.2,-5.1,11.2µM*
